Laboratory results reported in PubChem BioAssay (EPA / NIEHS).
Results filed as inconclusive are left out. Active and inactive are the calls of the source. Rule for the calls, unless noted: active = hit-call score of the fitted dose curve at least 0.9, where 1 is the maximum; inactive = score below 0.9.

Legend:
[1] = ACEA_ER_80hr: ACEA Biosciences xCELLigence Real-Time Cell Analysis on Estrogen Receptor Agonism for Proliferation (AID 2282667; active = hit-call score of the fitted dose curve at least 0.9, where 1 is the maximum); conditions: T47D proliferation, impedance (xCELLigence), 80 h
Procedure, shortened: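 Impedance readout (RT-CES) of T47D proliferation at 80 h post-dose; gain of signal vs DMSO baseline. Compounds: 8 conc, 1:4 serial, top 100 uM final, ≤0.5% DMSO; biological duplicate.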

[2] = biological target: CCAAT/enhancer-binding protein beta (Homo sapiens) (UniProt P17676); test: ATG_C_EBP_CIS: Attagene CIS-FACTORIAL HepG2 Assay for human CCAAT/Enhancer Binding Protein (C/EBP) beta (AID 2282927); conditions: HepG2 Attagene cis-factorial transcription factor reporter; actives raise or lower the signal
Procedure, shortened: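 HepG2, transient MRTU transfection, 24 h treatment. RT-PCR plus CE fluorescence; DMSO negative control, bidirectional fit.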

[3] = ATG_CMV_CIS: Attagene CIS-FACTORIAL HepG2 Assay for human CMV (Internal Marker) (AID 2282928); conditions: HepG2 CMV promoter reporter, transcription factor profiling; actives raise or lower the signal;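 note: endpoint acts as a background internal control marker rather than a target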
Procedure, shortened: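 Cell system: HepG2, transiently transfected multiple reporter units under cis promoters. Exposure: 24 h. Detection: RT-PCR, FAM labeling, HpaI digestion, capillary electrophoresis. Analysis: bidirectional, DMSO baseline.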

[4] = ATG_DR4_LXR_CIS: Attagene CIS-FACTORIAL HepG2 Assay for human Liver X Receptor (LXR), DR4 submotif (AID 2282929); conditions: HepG2 Attagene DR4 cis-reporter, mRNA transcription; actives raise or lower the signal
Procedure, shortened: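 The endpoint is DR4-element-driven reporter transcripts after 24 h chemical exposure of transfected HepG2 cells. These were measured via RT-PCR and capillary electrophoresis, and gain or loss of signal was fitted relative to DMSO controls.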

[5] = biological target: Aryl hydrocarbon receptor (Homo sapiens) (UniProt P35869); test: ATG_Ahr_CIS: Attagene CIS-FACTORIAL HepG2 Assay for human Aryl Hydrocarbon Receptor (Ahr) (AID 2282930); conditions: HepG2 AhR cis-factorial reporter transcription; actives raise or lower the signal
Procedure, shortened: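 Endogenous factor activity is tracked through cis-promoter reporter units transfected into HepG2 cells. Transcript levels at 24 h are read by fluorescent RT-PCR and capillary electrophoresis, with activity in either direction scored relative to DMSO.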

[6] = ATG_AP_1_CIS: Attagene CIS-FACTORIAL HepG2 Assay for human Activator Protein 1 (AP-1) (AID 2282931); conditions: HepG2 Attagene cis-factorial AP-1 reporter mRNA; actives raise or lower the signal
Procedure, shortened: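 Readout is reporter transcript level from endogenous transcription factor activity, quantified by RT-PCR with fluorescent primer extension and capillary electrophoresis. Transiently transfected HepG2 cells, 24 h exposure. Curves fitted both directions versus DMSO.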

[7] = ATG_AP_2_CIS: Attagene CIS-FACTORIAL HepG2 Assay for human Activator Protein 2 (AP-2) (AID 2282932); conditions: HepG2 AP-2 cis-reporter, Attagene transcription factor profiling; actives raise or lower the signal
Procedure, shortened: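 HepG2 cells transiently transfected with cis-element reporter units and exposed for 24 h. Reporter mRNA measured by RT-PCR, FAM labelling, HpaI digestion and capillary electrophoresis. Changes in either direction fitted relative to DMSO.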

[8] = ATG_BRE_CIS: Attagene CIS-FACTORIAL HepG2 Assay for human Bone Morphogenetic Protein (BMP) Response Element (BRE) (AID 2282933); conditions: HepG2 BMP response element reporter, Attagene transcription factor profiling; actives raise or lower the signal
Procedure, shortened: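 Endogenous transcription factor activity at a BMP response element was monitored in transfected HepG2 cells 24 h after dosing. Fluorescent RT-PCR products were resolved by capillary electrophoresis, and activity was fitted in both directions versus DMSO.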

[9] = biological target: Retinoic acid receptor alpha (Homo sapiens) (UniProt P10276); test: ATG_DR5_RAR_CIS: Attagene CIS-FACTORIAL HepG2 Assay for human Retinoic Acid Receptor Alpha (RARE), DR5 submotif (AID 2282934); conditions: HepG2 Attagene cis-factorial RARE DR5 reporter, mRNA; actives raise or lower the signal;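 for AC50: reporter responds to endogenous RAR alpha beta and gamma in HepG2 not RARA alone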
Procedure, shortened: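 After 24 h of chemical exposure, transiently transfected HepG2 cells were lysed for total RNA; the DR5-regulated reporter transcript was quantified via RT-PCR and capillary electrophoresis, with activity fitted bidirectionally against DMSO.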

[10] = biological target: Transcription factor E2F1 (Homo sapiens) (UniProt Q01094); test: ATG_E2F_CIS: Attagene CIS-FACTORIAL HepG2 Assay for human E2F Transcription Factor 1 (AID 2282935); conditions: HepG2 Attagene cis-reporter, E2F reporter RNA transcripts; actives raise or lower the signal
Procedure, shortened: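 Endogenous E2F1 activity read through cis-promoter reporter units transfected into HepG2. After 24 h compound treatment, reporter mRNA measured by RT-PCR, HpaI digestion and capillary electrophoresis. Bidirectional fit versus DMSO.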

[11] = ATG_E_Box_CIS: Attagene CIS-FACTORIAL HepG2 Assay for human Enhancer Box (E-box) (AID 2282936); conditions: HepG2 E-box cis-reporter transcription, actives raise or lower the signal
Procedure, shortened: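 HepG2 cells transiently transfected with multiplexed cis-element reporter units, dosed 24 h; reporter mRNA quantified by RT-PCR, 6-FAM labelling, HpaI digestion and capillary electrophoresis. E-box (USF1) signal fitted bidirectionally vs DMSO.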

[12] = ATG_M_61_CIS: Attagene CIS-FACTORIAL HepG2 Assay for M61 Transcription Factor (Internal Marker) (AID 2282937); conditions: HepG2 Attagene CIS-FACTORIAL M61 internal marker reporter; actives raise or lower the signal
Procedure, shortened: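 Readout is reporter mRNA by RT-PCR, fluorescent primer extension and capillary electrophoresis, with gain or loss fitted relative to DMSO. Transfected HepG2 cells carrying endogenous-TF-driven cis reporters were exposed to chemicals for 24 hours.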

[13] = ATG_ERE_CIS: Attagene CIS-FACTORIAL HepG2 Assay for Estrogen Response Element (ERE) (AID 2282940); conditions: HepG2 ERE cis-reporter, Attagene RNA transcript; actives raise or lower the signal
Procedure, shortened: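 Cells used were human hepatoma HepG2, transfected with multiple reporter transcription units under cis-regulatory promoters. Reporter mRNA, read 24 h post-dosing via fluorescent RT-PCR products on capillary electrophoresis, was fitted bidirectionally relative to DMSO.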

[14] = ATG_Ets_CIS: Attagene CIS-FACTORIAL HepG2 Assay for human Erythroblast Transformation Specific (ETS) (AID 2282941); conditions: HepG2 ETS cis-reporter transcription, actives raise or lower the signal
Procedure, shortened: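 After transient cis-reporter transfection, HepG2 cells receive test chemical for 24 h. Reporter mRNA levels, measured by RT-PCR and capillary electrophoresis fluorescence, are analysed bidirectionally relative to the DMSO baseline.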

[15] = biological target: Hepatocyte nuclear factor 3-beta (Homo sapiens) (UniProt Q9Y261); test: ATG_FoxA2_CIS: Attagene CIS-FACTORIAL HepG2 Assay for human Forkhead box A2 (FOXA2) (AID 2282942); conditions: HepG2 cis-reporter transcription factor activity, 24 h; actives raise or lower the signal
Procedure, shortened: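 Endogenous transcription factor activity is captured via cis-element-driven reporter transcripts in transfected HepG2. Total RNA taken at 24 h post-dosing; labelled RT-PCR products resolved by capillary electrophoresis. Gain or loss fitted versus DMSO.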

[16] = ATG_FoxO_CIS: Attagene CIS-FACTORIAL HepG2 Assay for human Forkhead box O (FoxO) (AID 2282943); conditions: HepG2 Attagene cis-reporter, FoxO element, mRNA; actives raise or lower the signal
Procedure, shortened: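 Transfected HepG2 reporter cells exposed to test chemical for 24 h; reporter RNA measured by reverse transcription, PCR and fluorescent capillary electrophoresis; curves fitted for increases and decreases against DMSO.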

[17] = ATG_EGR_CIS: Attagene CIS-FACTORIAL HepG2 Assay for human Early Growth Response 1 (EGR1) (AID 2282938); conditions: HepG2 Attagene CIS-FACTORIAL EGR reporter mRNA; actives raise or lower the signal
Procedure, shortened: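 After 24 h compound exposure, RNA from reporter-transfected HepG2 cells was reverse-transcribed, PCR-amplified, fluorescently labelled and resolved by capillary electrophoresis. EGR1 reporter transcript changes, up or down, were fitted against DMSO, reflecting endogenous transcription-factor activity.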

[18] = ATG_M_19_CIS: Attagene CIS-FACTORIAL HepG2 Assay for M19 Transcription Factor (Internal Marker) (AID 2282939); conditions: HepG2 Attagene CIS-FACTORIAL M19 internal marker reporter; actives raise or lower the signal
Procedure, shortened: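 Background-control endpoint from a multiplexed HepG2 reporter panel. Cells carrying cis-regulated reporter constructs are treated 24 h, then reporter transcripts are amplified, fluorescently labelled and sized by capillary electrophoresis. DMSO defines baseline.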

[19] = ATG_GATA_CIS: Attagene CIS-FACTORIAL HepG2 Assay for human GATA Binding Protein (AID 2282944); conditions: HepG2 GATA cis-element reporter, Attagene multiplex mRNA; actives raise or lower the signal
Procedure, shortened: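 Endogenous transcription factor activity was captured through cis-promoter-driven reporters in transfected HepG2 cells. After 24 h exposure, reporter transcripts were quantified by RT-PCR with fluorescent capillary electrophoresis, and responses fitted both directions against DMSO.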

Measured: AC50

Sequence of Aryl hydrocarbon receptor (Homo sapiens) (P35869 whole entry, looked up): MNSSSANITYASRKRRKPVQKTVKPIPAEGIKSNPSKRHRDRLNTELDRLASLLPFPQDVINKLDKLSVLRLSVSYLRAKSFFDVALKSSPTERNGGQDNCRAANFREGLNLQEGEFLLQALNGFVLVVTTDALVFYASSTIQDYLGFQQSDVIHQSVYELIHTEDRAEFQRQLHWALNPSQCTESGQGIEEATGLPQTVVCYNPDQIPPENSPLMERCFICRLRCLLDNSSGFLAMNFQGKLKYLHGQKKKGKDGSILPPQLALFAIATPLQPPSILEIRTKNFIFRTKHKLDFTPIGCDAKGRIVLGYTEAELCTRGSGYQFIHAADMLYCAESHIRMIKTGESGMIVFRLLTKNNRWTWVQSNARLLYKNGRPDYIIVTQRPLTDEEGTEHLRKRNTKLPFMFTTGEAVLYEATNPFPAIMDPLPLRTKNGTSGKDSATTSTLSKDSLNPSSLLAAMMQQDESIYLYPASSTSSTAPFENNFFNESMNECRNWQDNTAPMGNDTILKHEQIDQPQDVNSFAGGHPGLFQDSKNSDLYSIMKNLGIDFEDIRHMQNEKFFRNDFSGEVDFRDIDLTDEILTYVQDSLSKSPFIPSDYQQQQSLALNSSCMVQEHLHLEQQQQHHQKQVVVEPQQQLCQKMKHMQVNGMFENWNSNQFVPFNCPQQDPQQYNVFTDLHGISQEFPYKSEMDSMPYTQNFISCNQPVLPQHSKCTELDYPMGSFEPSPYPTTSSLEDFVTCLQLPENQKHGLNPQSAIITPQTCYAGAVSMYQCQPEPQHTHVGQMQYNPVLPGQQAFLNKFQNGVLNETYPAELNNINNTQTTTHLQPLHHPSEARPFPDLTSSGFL
Sequence of Transcription factor E2F1 (Homo sapiens) (Q01094 whole entry, looked up): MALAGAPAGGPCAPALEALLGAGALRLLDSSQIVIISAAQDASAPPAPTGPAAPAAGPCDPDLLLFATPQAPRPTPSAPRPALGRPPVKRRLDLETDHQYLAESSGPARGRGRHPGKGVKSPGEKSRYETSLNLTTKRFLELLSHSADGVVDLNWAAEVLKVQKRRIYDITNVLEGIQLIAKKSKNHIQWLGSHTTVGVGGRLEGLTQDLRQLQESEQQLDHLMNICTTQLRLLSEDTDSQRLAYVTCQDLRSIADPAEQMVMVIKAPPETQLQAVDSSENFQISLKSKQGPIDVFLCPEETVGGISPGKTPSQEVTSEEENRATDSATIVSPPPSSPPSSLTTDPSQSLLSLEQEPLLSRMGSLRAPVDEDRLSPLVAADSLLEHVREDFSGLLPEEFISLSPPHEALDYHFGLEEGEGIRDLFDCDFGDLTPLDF
Sequence of Retinoic acid receptor alpha (Homo sapiens) (P10276 whole entry, looked up): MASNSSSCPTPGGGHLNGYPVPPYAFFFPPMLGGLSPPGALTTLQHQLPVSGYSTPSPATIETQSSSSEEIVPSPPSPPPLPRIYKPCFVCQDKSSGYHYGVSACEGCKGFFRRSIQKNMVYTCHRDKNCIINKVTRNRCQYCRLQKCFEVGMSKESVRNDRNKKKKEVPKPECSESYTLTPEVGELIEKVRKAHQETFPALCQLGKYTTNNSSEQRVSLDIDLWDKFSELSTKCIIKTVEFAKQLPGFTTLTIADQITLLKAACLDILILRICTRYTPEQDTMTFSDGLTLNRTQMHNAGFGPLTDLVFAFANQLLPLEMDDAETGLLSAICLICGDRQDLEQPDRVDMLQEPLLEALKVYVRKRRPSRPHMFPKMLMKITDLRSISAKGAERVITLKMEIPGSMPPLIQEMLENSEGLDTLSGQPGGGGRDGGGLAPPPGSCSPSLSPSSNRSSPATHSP
Sequence of CCAAT/enhancer-binding protein beta (Homo sapiens) (P17676 whole entry, looked up): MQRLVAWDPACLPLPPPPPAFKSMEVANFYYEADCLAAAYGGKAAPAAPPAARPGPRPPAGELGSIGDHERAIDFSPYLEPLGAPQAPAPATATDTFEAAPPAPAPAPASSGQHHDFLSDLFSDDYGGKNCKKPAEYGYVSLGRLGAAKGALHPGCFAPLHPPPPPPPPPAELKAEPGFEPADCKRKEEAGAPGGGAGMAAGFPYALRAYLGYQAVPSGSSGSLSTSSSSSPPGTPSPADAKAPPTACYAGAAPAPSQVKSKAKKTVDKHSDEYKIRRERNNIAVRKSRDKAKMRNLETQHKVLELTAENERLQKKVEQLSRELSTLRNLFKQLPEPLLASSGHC
Sequence of Hepatocyte nuclear factor 3-beta (Homo sapiens) (Q9Y261 whole entry, looked up): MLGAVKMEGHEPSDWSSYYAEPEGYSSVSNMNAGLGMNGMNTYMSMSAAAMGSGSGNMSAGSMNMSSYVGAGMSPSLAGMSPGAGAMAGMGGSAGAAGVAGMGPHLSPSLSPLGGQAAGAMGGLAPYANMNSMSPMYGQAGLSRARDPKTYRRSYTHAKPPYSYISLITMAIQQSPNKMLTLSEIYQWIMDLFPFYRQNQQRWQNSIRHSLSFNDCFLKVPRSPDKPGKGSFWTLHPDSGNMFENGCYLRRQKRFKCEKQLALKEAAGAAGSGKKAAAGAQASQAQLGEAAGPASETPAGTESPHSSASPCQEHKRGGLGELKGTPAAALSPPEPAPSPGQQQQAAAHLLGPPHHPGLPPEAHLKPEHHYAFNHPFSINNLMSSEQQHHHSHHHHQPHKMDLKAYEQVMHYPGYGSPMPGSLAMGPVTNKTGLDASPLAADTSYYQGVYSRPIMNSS

CCCCCCCCCCCCCc1ccccc1
not listed: [17] | [18] | [19]
inactive: all other assays above

CCCCCCCC(=O)OCC
not listed: [13]
inactive: all other assays above

CCCCCCCCC(CO)CCCCCC (stereo not drawn)
active: [3] 8.41 µM | [4] 53 µM | [10] 189 µM | [11] 34.3 µM | [14] 173 µM | [19] 65.5 µM
not listed: [18]
inactive: all other assays above

CCOC(=O)OC(=O)OCC
not listed: [7]
inactive: all other assays above

C=C[C@@]1(C)CC(=O)[C@]2(O)[C@@]3(C)[C@@H](O)CCC(C)(C)[C@@H]3[C@H](O)[C@H](OC(C)=O)[C@@]2(C)O1
active: [1] 2.59 µM | [3] 0.476 µM | [4] 0.51 µM | [9] 3.81 µM
not listed: [13] | [14] | [15] | [17] | [18]
inactive: all other assays above

CC1CCC(=O)C1=O (stereo not drawn)
not listed: [3] | [17]
inactive: all other assays above

CC1OC(=O)C(C)OC1=O (stereo not drawn)
active: [1] 0.169 µM
not listed: [3] | [19]
inactive: all other assays above
